# Measured values as given in paper PMC5540273 (PLoS ONE, 2017).
# Read-outs that look alike come from different tables or passages of the source.
# Tests used:
# MEK5 = system: T1, MEK5; settings: concentration: 1 μM,replicates: in singlicate; n = 1
# T1 construct: gene MAP2K5
# MEK6 = system: T2, MEK6; settings: concentration: 1 μM,replicates: in singlicate; n = 1
# T2 construct: gene MAP2K6
# MELK = settings: concentration: 1 μM,replicates: in singlicate; n = 1
# MERTK = settings: concentration: 1 μM,replicates: in singlicate; n = 1
# MET = settings: n = 1
# MINK = system: T3, MINK; settings: concentration: 1 μM,replicates: in singlicate; n = 1
# T3 construct: gene MINK1
# MKK7 = settings: concentration: 1 μM,replicates: in singlicate; n = 1
# MKNK1 = settings: concentration: 1 μM,replicates: in singlicate; n = 1
# MKNK2 = settings: concentration: 1 μM,replicates: in singlicate; n = 1
# MLCK = system: T4, MLCK; settings: concentration: 1 μM,replicates: in singlicate; n = 1
# T4 construct: gene MYLK3
# MLK1 = system: T5, MLK1; settings: concentration: 1 μM,replicates: in singlicate; n = 1
# T5 construct: gene MAP3K9
# MLK2 = settings: concentration: 1 μM,replicates: in singlicate; n = 1
# MLK3 = settings: concentration: 1 μM,replicates: in singlicate; n = 1
# MRCKA = settings: concentration: 1 μM,replicates: in singlicate; n = 1
# MRCKB = system: T6, MRCKB; settings: concentration: 1 μM,replicates: in singlicate; n = 1
# T6 construct: gene CDC42BPB
# MST1R = settings: concentration: 1 μM,replicates: in singlicate; n = 1
# MST1 = system: T7, MST1; settings: concentration: 1 μM,replicates: in singlicate; n = 1
# T7 construct: gene STK4
# MST2 = system: T8, MST2; settings: concentration: 1 μM,replicates: in singlicate; n = 1
# T8 construct: gene STK3
# MST3 = system: T9, MST3; settings: concentration: 1 μM,replicates: in singlicate; n = 1
# T9 construct: gene STK24
# MST4 = settings: concentration: 1 μM,replicates: in singlicate; n = 1
# [1] = concentration: 1 μM,replicates: in singlicate
# 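Also: KINOMEscan kinase panel screen.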
smiles,measurement,setting,value
CCNCC(Cc1ccccc1)NC(=O)c1cc(Br)c(-c2ccnc3[nH]ccc23)s1.Cl.Cl (stereo not shown) [GSK1383280],%Inh,MEK5,55%
same,%Inh,MEK6,21%
same,%Inh,MELK,97.5%
same,%Inh,MERTK,34%
same,%Inh,MET; [1],6%
same,%Inh,MINK,64%
same,%Inh,MKK7,35%
same,%Inh,MKNK1,0%
same,%Inh,MKNK2,94.3%
same,%Inh,MLCK,17%
same,%Inh,MLK1,0%
same,%Inh,MLK2,6%
same,%Inh,MLK3,0%
same,%Inh,MRCKA,64%
same,%Inh,MRCKB,98.2%
same,%Inh,MST1R,30%
same,%Inh,MST1,0%
same,%Inh,MST2,0%
same,%Inh,MST3,1%
same,%Inh,MST4,26%
O=C1NCCc2[nH]c(-c3ccncc3)cc21,%Inh,MEK5,35%
same,%Inh,MEK6,25%
same,%Inh,MELK,21%
same,%Inh,MERTK,0%
same,%Inh,MET; 1 µM,33%
same,%Inh,MINK,55%
same,%Inh,MKK7,0%
same,%Inh,MKNK1,13%
same,%Inh,MKNK2,23%
same,%Inh,MLCK,58%
same,%Inh,MLK1,0%
same,%Inh,MLK2,0%
same,%Inh,MLK3,13%
same,%Inh,MRCKA,0%
same,%Inh,MRCKB,0%
same,%Inh,MST1R,51%
same,%Inh,MST1,3%
same,%Inh,MST2,20%
same,%Inh,MST3,23%
same,%Inh,MST4,0%
CS(=O)(=O)c1cccc(CNc2nc(Nc3ccc4c(c3)[C@@H]3C[C@@H]4CNC3=O)ncc2C(F)(F)F)c1,%Inh,MEK5,94.5%
same,%Inh,MEK6,5%
same,%Inh,MELK,5%
same,%Inh,MERTK,98.6%
same,%Inh,MET; [1],93.8%
same,%Inh,MINK,90.3%
same,%Inh,MKK7,9%
same,%Inh,MKNK1,0%
same,%Inh,MKNK2,97.6%
same,%Inh,MLCK,15%
same,%Inh,MLK1,99.8%
same,%Inh,MLK2,84%
same,%Inh,MLK3,98.1%
same,%Inh,MRCKA,0%
same,%Inh,MRCKB,0%
same,%Inh,MST1R,0%
same,%Inh,MST1,0%
same,%Inh,MST2,18%
same,%Inh,MST3,15%
same,%Inh,MST4,0%
Cn1cc(-c2cccc3c(N)c(C(N)=O)nnc23)cn1,%Inh,MEK5,41%
same,%Inh,MEK6,0%
same,%Inh,MELK,16%
same,%Inh,MERTK,0%
same,%Inh,MET; [1],3%
same,%Inh,MINK,29%
same,%Inh,MKK7,13%
same,%Inh,MKNK1,5%
same,%Inh,MKNK2,29%
same,%Inh,MLCK,0%
same,%Inh,MLK1,8%
same,%Inh,MLK2,2%
same,%Inh,MLK3,2%
same,%Inh,MRCKA,20%
same,%Inh,MRCKB,3%
same,%Inh,MST1R,24%
same,%Inh,MST1,23%
same,%Inh,MST2,2%
same,%Inh,MST3,51%
same,%Inh,MST4,40%
COc1cc(Nc2nccc(N3CCC(NC(=O)c4cccc(C#N)c4)C3)n2)cc(OC)c1OC (stereo not shown) [GSK1379751],%Inh,MEK5,85%
same,%Inh,MEK6,0%
same,%Inh,MELK,0%
same,%Inh,MERTK,9%
same,%Inh,MET; [1],6%
same,%Inh,MINK,0%
same,%Inh,MKK7,16%
same,%Inh,MKNK1,0%
same,%Inh,MKNK2,67%
same,%Inh,MLCK,0%
same,%Inh,MLK1,52%
same,%Inh,MLK2,34%
same,%Inh,MLK3,25%
same,%Inh,MRCKA,18%
same,%Inh,MRCKB,0%
same,%Inh,MST1R,21%
same,%Inh,MST1,0%
same,%Inh,MST2,0%
same,%Inh,MST3,0%
same,%Inh,MST4,0%
Cl.Cl.NC[C@H](CC1CCCCC1)NC(=O)c1ccc(-c2ccnc3[nH]ccc23)s1 [GSK1581428],%Inh,MEK5,52%
same,%Inh,MEK6,27%
same,%Inh,MELK,96.4%
same,%Inh,MERTK,68%
same,%Inh,MET; [1],16%
same,%Inh,MINK,67%
same,%Inh,MKK7,0%
same,%Inh,MKNK1,66%
same,%Inh,MKNK2,97.6%
same,%Inh,MLCK,74%
same,%Inh,MLK1,5%
same,%Inh,MLK2,0%
same,%Inh,MLK3,0%
same,%Inh,MRCKA,97.1%
same,%Inh,MRCKB,99.1%
same,%Inh,MST1R,26%
same,%Inh,MST1,0%
same,%Inh,MST2,0%
same,%Inh,MST3,9%
same,%Inh,MST4,55%
CC(C)c1nc(-c2cccc(NS(=O)(=O)c3ccccc3)c2)c(-c2ccnc(Nc3ccc4c(c3)CN(C)CC4)n2)s1 [GSK1649598],%Inh,MEK5,99.1%
same,%Inh,MEK6,26%
same,%Inh,MELK,65%
same,%Inh,MERTK,42%
same,%Inh,MET; [1],23%
same,%Inh,MINK,95.1%
same,%Inh,MKK7,1%
same,%Inh,MKNK1,0%
same,%Inh,MKNK2,81%
same,%Inh,MLCK,0%
same,%Inh,MLK1,18%
same,%Inh,MLK2,0%
same,%Inh,MLK3,22%
same,%Inh,MRCKA,7%
same,%Inh,MRCKB,0%
same,%Inh,MST1R,41%
same,%Inh,MST1,67%
same,%Inh,MST2,26%
same,%Inh,MST3,82%
same,%Inh,MST4,82%
Cn1ccc2ncnc(Oc3ccc(NC(=O)Nc4cccc(C(F)(F)F)c4)c(Cl)c3)c21,%Inh,MEK5,30%
same,%Inh,MEK6,30%
same,%Inh,MELK,0%
same,%Inh,MERTK,85%
same,%Inh,MET; [1],17%
same,%Inh,MINK,4%
same,%Inh,MKK7,32%
same,%Inh,MKNK1,16%
same,%Inh,MKNK2,19%
same,%Inh,MLCK,12%
same,%Inh,MLK1,53%
same,%Inh,MLK2,12%
same,%Inh,MLK3,2%
same,%Inh,MRCKA,3%
same,%Inh,MRCKB,21%
same,%Inh,MST1R,33%
same,%Inh,MST1,16%
same,%Inh,MST2,24%
same,%Inh,MST3,18%
same,%Inh,MST4,0%
